23 molecules from PubChem BioAssay (NCATS) can be followed below.

Records with an inconclusive call do not appear. Activity calls are given as the source filed them. Calls come from the whole dose curve; as a rule, active = well fitted cell-killing curve with a large enough effect; inconclusive = small, poorly fitted or top-dose-only effect, or effect the other way; inactive = flat fitted curve, though single readings scatter.

Assay in all cases: Primary qHTS to identify gynecologic anti-cancer compounds using libraries of approved drugs and bioactive compounds (AID 1345084); note: nearly all actives have a fitted effect of over 55% in size
(qHTS replaces the single test concentration by a dilution series.)

The subject of one assay is CAOV3. The settings on record: Gynecologic cancer cell panel viability, ATPlite luminescence, 48 h; series mostly up to 57.5 µM. The procedure, abridged: (§1)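 Cells, 1,000 per well, were allowed to settle for 16 h at 37 C before compound addition. Five concentrations were tested for 48 h, and viability was read by ATPlite luminescence after 15 min at room temperature.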
Background: Cellular ATP, detected with luciferase, serves as a proxy for viable cell number.

A further assay concerns CASKI. The conditions noted are these: Gynecologic cancer cell panel viability, ATPlite luminescence, 48 h; series mostly up to 57.5 µM. The procedure, abridged: as §1
Another assay relates to Es-2. The conditions noted are these: Gynecologic cancer cell panel viability, ATPlite luminescence, 48 h; series mostly up to 57.5 µM. The procedure, abridged:
as §1

For another assay, the system named is HeLa. The conditions noted are these: Gynecologic cancer cell panel viability, ATPlite luminescence, 48 h; series mostly up to 57.5 µM. The procedure, abridged:
as §1

The next assay has as its system Hek293T. The conditions noted are these: Gynecologic cancer cell panel viability, ATPlite luminescence, 48 h, control line for the selectivity index; series mostly up to 57.5 µM. The procedure, abridged:
as §1

A further assay has as its system JEG-3. The conditions noted are these: Gynecologic cancer cell panel viability, ATPlite luminescence, 48 h; series mostly up to 57.5 µM. The procedure, abridged: as §1
Another assay concerns OV90. The settings on record: Gynecologic cancer cell panel viability, ATPlite luminescence, 48 h; series mostly up to 57.5 µM. The procedure, abridged:
as §1

The subject of the next assay is PA-1. The settings on record: Gynecologic cancer cell panel viability, ATPlite luminescence, 48 h; series mostly up to 57.5 µM. The procedure, abridged: as §1
Another assay concerns Tov-21-G. The settings on record: Gynecologic cancer cell panel viability, ATPlite luminescence, 48 h; series mostly up to 57.5 µM. The procedure, abridged: as §1
The test system of the next assay is SKOV3. The settings on record: Gynecologic cancer cell panel viability, ATPlite luminescence, 48 h; series mostly up to 57.5 µM. The procedure, abridged:
as §1
Potency is the fitted concentration of half-maximal effect.

On to `Nc1c2c(nc3ccccc13)CCCC2`, for which the Potency result in the assay on CAOV3, in the assay with CASKI, in the assay on Es-2, in the assay on HeLa, in the assay with Hek293T and in the assay with JEG-3 was “inactive” each time. Moreover, the Potency entry with OV90, in the assay on PA-1 and with Tov-21-G was “inactive” in each case.
As to `NCCc1cnc[nH]1`, the Potency entry in the assay on CAOV3, in the assay with CASKI, in the assay with Es-2, with HeLa, with Hek293T and in the assay with JEG-3 was “inactive” in each case. The Potency entry in the assay with OV90, in the assay with PA-1, in the assay with SKOV3 and with Tov-21-G was “inactive” each time.
On to `COc1cc2nc(N(C)CCCNC(=O)C3CCCO3)nc(N)c2cc1OC` (centres undefined), for which the Potency entry in the assay with CAOV3, in the assay on CASKI, in the assay on Es-2, in the assay on HeLa, in the assay with Hek293T and in the assay with JEG-3 was “inactive” each time. Moreover, the Potency entry in the assay on OV90, in the assay with PA-1, in the assay with SKOV3 and in the assay with Tov-21-G was “inactive” in each case.
Take `CC(COc1ccccc1)N(CCCl)Cc1ccccc1` (centres undefined): the Potency result in the assay with CAOV3, in the assay on CASKI, in the assay on Es-2, in the assay on HeLa, in the assay with Hek293T and in the assay on JEG-3 was “inactive” in each case. Also, the Potency result in the assay with OV90, with PA-1, in the assay with SKOV3 and with Tov-21-G was “inactive” each time.
With `CN(C)c1nc(N(C)C)nc(N(C)C)n1`, the Potency entry with CAOV3, in the assay on CASKI, in the assay with Es-2, in the assay with HeLa, in the assay on Hek293T and in the assay with JEG-3 was “inactive” throughout. In addition, the Potency entry in the assay with OV90, in the assay with PA-1 and in the assay with Tov-21-G was “inactive” each time.
In the case of `Nc1ccn([C@H]2CC[C@@H](CO)O2)c(=O)n1`, the Potency result with CAOV3, with CASKI, in the assay on Es-2, with HeLa, in the assay on Hek293T and with JEG-3 was “inactive” in each case. The Potency result in the assay with OV90, in the assay with PA-1, with SKOV3 and in the assay on Tov-21-G was “inactive” throughout.
As for `Cc1cc(C(C)(C)C)c(O)c(C)c1CC1=NCCN1`, the Potency entry in the assay with CAOV3, with CASKI, in the assay on Es-2, in the assay with HeLa, in the assay on Hek293T and in the assay on JEG-3 was “inactive” each time. The Potency entry with OV90, in the assay on PA-1, in the assay on SKOV3 and with Tov-21-G was “inactive” throughout.
In the case of `Clc1ccc(C(c2ccccc2Cl)C(Cl)Cl)cc1` (centres undefined), the Potency result in the assay with CAOV3, in the assay on CASKI, with Es-2, with HeLa, with Hek293T and with JEG-3 was “inactive” in each case. In addition, the Potency entry with OV90, in the assay on PA-1, in the assay with SKOV3 and with Tov-21-G was “inactive” each time.
As for `CCc1cccc2c3c([nH]c12)C(CC)(CC(=O)O)OCC3` (centres undefined), the Potency result in the assay with CAOV3, in the assay on CASKI, with Es-2, in the assay on HeLa, in the assay on Hek293T and in the assay on JEG-3 was “inactive” throughout. Further, the Potency result with OV90, in the assay on PA-1, with SKOV3 and in the assay with Tov-21-G was “inactive” in each case.
Take `CN(C)C(=N)N=C(N)N`: the Potency entry in the assay with CAOV3, in the assay on CASKI, in the assay with Es-2, in the assay with HeLa, in the assay on Hek293T and in the assay on JEG-3 was “inactive” each time. Further, the Potency result with OV90, with PA-1, in the assay with SKOV3 and with Tov-21-G was “inactive” throughout.
For `CCC1(c2ccccc2)C(=O)NCNC1=O`, the Potency entry in the assay with CAOV3, in the assay with CASKI, in the assay with Es-2, in the assay on HeLa, in the assay on Hek293T and in the assay with JEG-3 was “inactive” throughout. Besides, the Potency result in the assay on OV90, with PA-1, in the assay on SKOV3 and in the assay on Tov-21-G was “inactive” in each case.
Consider `COc1ccccc1N1CCN(CC(O)COc2cccc3ccccc23)CC1` (centres undefined), for which the Potency with CAOV3 is 12.6 µM (active); in the assay on CASKI it was 14.1 µM (active); in the assay with Es-2 it was 25.1 µM (active); with Hek293T it was 31.6 µM (active); in the assay on PA-1 it was 3.55 µM (active); with SKOV3, 1.78 µM (active).
For `CC[N+](CC)(CC)CCOc1cccc(OCC[N+](CC)(CC)CC)c1OCC[N+](CC)(CC)CC`, the Potency entry in the assay with CASKI, with Es-2, with HeLa, with Hek293T, in the assay on JEG-3 and with OV90 was “inactive” each time. For the same molecule, the Potency entry in the assay on PA-1, with SKOV3 and in the assay with Tov-21-G was “inactive” each time.
`NC(=O)OCC(COC(N)=O)c1ccccc1`: the Potency result in the assay with CASKI, with Es-2, in the assay on HeLa, in the assay on Hek293T, in the assay with JEG-3 and in the assay on OV90 was “inactive” each time. Moreover, the Potency entry with PA-1, in the assay with SKOV3 and in the assay with Tov-21-G was “inactive” in each case.
Consider `O=C(C1CCCCC1)N1CC(=O)N2CCc3ccccc3C2C1` (centres undefined), for which the Potency entry in the assay on CASKI, in the assay on Es-2, with HeLa, in the assay on Hek293T, in the assay with JEG-3 and with OV90 was “inactive” each time. In addition, the Potency entry with PA-1, with SKOV3 and in the assay on Tov-21-G was “inactive” each time.
Consider `CCOC(=O)Nc1ccc(NCc2ccc(F)cc2)nc1N`, for which the Potency entry with CASKI, in the assay on Es-2, in the assay on HeLa, with Hek293T, with JEG-3 and in the assay with OV90 was “inactive” throughout. The Potency entry in the assay on PA-1, with SKOV3 and with Tov-21-G was “inactive” each time.
For `NC(=O)NO`, the Potency entry in the assay on CASKI, in the assay with Es-2, with HeLa, in the assay on Hek293T, with JEG-3 and in the assay with OV90 was “inactive” in each case. The Potency result in the assay with PA-1, in the assay on SKOV3 and with Tov-21-G was “inactive” in each case.
Take `CN1CCC(=C2c3ccccc3C=Cc3ccccc32)CC1`: the Potency result in the assay on CAOV3, in the assay with CASKI, in the assay with Es-2, with HeLa, with JEG-3 and in the assay with PA-1 was “inactive” each time. Also, the Potency entry in the assay on SKOV3 and in the assay with Tov-21-G was “inactive” in each case.
In the case of `C[C@@H]1CC(=O)NN=C1c1ccc(NN=C(C#N)C#N)cc1`, the Potency entry in the assay with CASKI, with Es-2, in the assay on HeLa, in the assay with Hek293T, with JEG-3 and in the assay with OV90 was “inactive” throughout. Also, the Potency entry in the assay with PA-1, with SKOV3 and in the assay with Tov-21-G was “inactive” throughout.
For `Cc1cn([C@H]2C[C@H](N=[N+]=[N-])[C@@H](CO)O2)c(=O)[nH]c1=O`, the Potency entry in the assay with CAOV3, in the assay with Es-2, in the assay on HeLa, in the assay on Hek293T, with JEG-3 and in the assay with OV90 was “inactive” each time. For the same molecule, the Potency result in the assay on SKOV3 and with Tov-21-G was “inactive” each time.
`Cn1c(=O)c2c(ncn2C)n(C)c1=O`: the Potency entry with CASKI, in the assay with Es-2, in the assay on HeLa, in the assay on Hek293T, with JEG-3 and in the assay on OV90 was “inactive” throughout. Also, the Potency entry in the assay on PA-1, in the assay with SKOV3 and in the assay with Tov-21-G was “inactive” in each case.
Consider `CN(C)CCC=C1c2ccccc2C=Cc2ccccc21`, for which the Potency result in the assay on CAOV3, in the assay with CASKI, in the assay with HeLa, in the assay on Hek293T, with JEG-3 and in the assay on PA-1 was “inactive” in each case. In addition, in the assay with Tov-21-G, the Potency result is “inactive”.
With `CC#C[C@]1(O)CC[C@H]2[C@@H]3CCC4=CC(=O)CCC4=C3[C@@H](c3ccc(N(C)C)cc3)C[C@@]21C`, the Potency entry with CAOV3, in the assay with CASKI, in the assay with Es-2, with Hek293T, in the assay with JEG-3 and in the assay on OV90 was “inactive” each time. In addition, the Potency entry in the assay on PA-1, with SKOV3 and with Tov-21-G was “inactive” each time.
